From PubChem
IL1B secr inh – qHTS for Inhibitors of Inflammasome Signaling: IL-1-beta AlphaLISA Primary Screen; activity change, % at 57.5 µM; THP-1 LPS/ATP IL-1B secretion, AlphaLISA, 16 h; active compounds read low; 360,000 tested, 4.7% active; in the data active means activity change below about -50%; inconclusive means mostly about -30% to -49%
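Secreted IL-1B measured by AlphaLISA bead assay after 16 h compound exposure of THP-1 cells; compounds (final up to 57.5 uM) added 1 h before LPS (250 ng/mL) and ATP (1.25 mM) stimulation; lower signal means less secretion.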
TDP1 cell CPT – qHTS for Inhibitors of human tyrosyl-DNA phosphodiesterase 1 (TDP1): qHTS in cells in presence of CPT. chicken DT40 Tdp1-/-;hTDP1 cells + 20 nM CPT, ATP luminescence, 48 h. Potency, µM (doses to about 46.2 µM), for inactives: top-dose activity change, negative = growth inhibition, most hits filed as inhibitors. 420,000 tested, 12% active. AID 686979, 2013; further: potency means the concentration at half of the fitted maximal effect; nearly all actives have a fitted effect of over 55% in size
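Chicken DT40 Tdp1-/- cells complemented with human TDP1, 400 cells/well, exposed to compounds plus 20 nM camptothecin for at least 48 h at 37 C; viability read as ATP content by CellTiter-Glo luminescence.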
TDP1 cell noCPT – qHTS for Inhibitors of human tyrosyl-DNA phosphodiesterase 1 (TDP1): qHTS in cells in absence of CPT; 420,000 tested, 15% active; Potency, µM (titrated, usually from 46.2 µM), for the others: at the top dose activity change, negative = growth inhibition, hits mostly inhibitors; AID 686978, 2013; DT40 Tdp1-/- hTDP1 cells, no CPT, ATP luminescence, 48 h; further: potency means the concentration at half of the fitted maximal effect; nearly all actives have a fitted effect of over 55% in size
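Growth kinetics read by CellTiter-Glo luminescence after ≥48 hr at 37 °C. Cells: DT40 Tdp1-/- stably carrying human TDP1, 400 per well, compound exposure in the absence of CPT (DMSO vehicle).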
HT1080-NT tox – qHTS for induction of synthetic lethality in tumor cells producing 2HG: qHTS for the HT-1080-NT fibrosarcoma cell line; HT-1080-NT fibrosarcoma viability, CellTiter-Glo ATP luminescence, 48 h; Potency, µM (doses to about 46.1 µM), for the others: at the highest dose activity, negative = less viability, usual class: cytotoxic; 360,000 tested, 1.6% active; AID 686970, 2013;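 further: NT is the 2HG producing partner of a matched IDH1 knockdown line; potency means the concentration at half of the fitted maximal effect; 0% = DMSO-treated cells and -100% = media-only wells without cells; nearly all actives have a fitted effect of over 55% in size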
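HT-1080-NT; 750 cells/well; 5% FBS RPMI; 48 h compound, 37 degrees C; CellTiter-Glo luminescence; curve fitting and curve-class assignment.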
HT1080 IDH1KD tx – qHTS for induction of synthetic lethality in tumor cells producing 2HG: qHTS for the HT-1080-IDH1KD cell line | HT-1080 IDH1 knockdown viability, ATP luminescence, 48 h | 360,000 tested, 2% active | Potency, µM (titrated, usually from 46.1 µM), for inactives: at the highest dose activity, negative = toxicity, most hits filed as cytotoxic;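 further: potency means the concentration at half of the fitted maximal effect; 0% = DMSO wells and -100% = cell-free medium wells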
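In this qHTS, HT-1080 cells depleted of IDH1 are exposed for 48 h at 37 °C to compound titrations. Toxicity is scored from CellTiter-Glo luminescence, with DMSO as full viability and medium alone as none.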
Active calls of the source: *; [ ] = remark or other dose. This is a sample that favours compounds with a hit; in the whole collection about 19% have one here. Unless noted, the call rests on the fitted dose curve; in most records, active means well fitted curve in the direction sought with a large enough effect; inconclusive means small, poorly fitted or top-dose-only effect, or another doubt; inactive means no such curve, though single readings can be large; an effect the other way counts as inactive or inconclusive. Unless noted, on the % scale 0 is the no-effect control and ±100 the full control effect.

`Clc1nc(-c2n[nH]nc2Cl)n[nH]1` gave IL1B secr inh 19, TDP1 cell CPT -8%, TDP1 cell noCPT -3%, HT1080-NT tox 4% and HT1080 IDH1KD tx 3%.
`COc1ccc(C(=O)N/N=C(\Cc2ncc[nH]2)c2ccccc2)cc1` gave IL1B secr inh 42, TDP1 cell CPT 5.2µM*, TDP1 cell noCPT 2.9µM*, HT1080-NT tox inconclusive and HT1080 IDH1KD tx inconclusive.
For COc1ccc(OCc2nc(-c3ccc(F)c(F)c3)cs2)cc1 the results were IL1B secr inh -16, TDP1 cell CPT -18%, TDP1 cell noCPT -15%, HT1080-NT tox -2% and HT1080 IDH1KD tx -5%.
`Cc1cc(N2C(=O)C3C4CC(C(Br)C4Br)C3C2=O)no1` (stereo unspecified) gave IL1B secr inh 9, TDP1 cell CPT 24%, TDP1 cell noCPT -1%, HT1080-NT tox 8% and HT1080 IDH1KD tx 3%.
For O=C(NC1CCN(C(=O)N2c3ccccc3Sc3ccccc32)CC1)c1ccccc1Cl the results were IL1B secr inh -59*, TDP1 cell CPT inconclusive, TDP1 cell noCPT 23µM*, HT1080-NT tox inconclusive and HT1080 IDH1KD tx inconclusive.
Screening CC(C)(C)c1ccc(OCc2cnc(Cl)s2)cc1 returned IL1B secr inh -3, TDP1 cell CPT -29%, TDP1 cell noCPT inconclusive, HT1080-NT tox -13% and HT1080 IDH1KD tx 0%.
`COC(=O)[C@H]1C[C@@]2(O)CN(S(=O)(=O)c3ccc(C)cc3)C[C@@]2(OC(=O)NCC2CCCCC2)C[C@H]1C(=O)OC` gave IL1B secr inh 17, TDP1 cell CPT -16%, TDP1 cell noCPT inconclusive, HT1080-NT tox 11% and HT1080 IDH1KD tx 4%.
For CCOC(=O)c1ccc(NC(=O)CN2C(=O)COc3ccc(Cl)cc32)cc1 the results were TDP1 cell CPT 13µM* and TDP1 cell noCPT 16µM*.
Screening COc1ccc(Cl)cc1-c1cc2c(c(OC)c1)OCCN(Cc1cccn1-c1nccs1)C2 returned TDP1 cell CPT 0%[9.04 µM] and TDP1 cell noCPT 0%.
COc1ccc(CN2C[C@@H](CO)O[C@@H](n3cnc4c(NCc5ccco5)ncnc43)C2)cc1 was read as IL1B secr inh 20, TDP1 cell CPT -29%, TDP1 cell noCPT -19%, HT1080-NT tox -1% and HT1080 IDH1KD tx -9%.
`CCOC(=O)c1csc(NC(=O)CN2CCOCC2)n1` gave IL1B secr inh 16, TDP1 cell CPT -1%, TDP1 cell noCPT -12%, HT1080-NT tox 0% and HT1080 IDH1KD tx -9%.
For CCC(=O)N1N=C(c2c(-c3ccccc3)c3cc(Cl)ccc3[nH]c2=O)CC1c1ccco1 (stereo unspecified) the results were IL1B secr inh inconclusive, TDP1 cell CPT 18µM*, TDP1 cell noCPT 23µM*, HT1080-NT tox inconclusive and HT1080 IDH1KD tx inconclusive.
For CCOc1ccc2[nH]c(=O)c(C(c3nnnn3Cc3ccco3)N3CCC(C)CC3)cc2c1 (stereo unspecified) the results were IL1B secr inh -5, TDP1 cell CPT -79%, TDP1 cell noCPT 26µM*, HT1080-NT tox 0% and HT1080 IDH1KD tx -1%.
`O=[N+]([O-])c1cccc(S(=O)(=O)N2CCN(c3nc(-c4ccccc4)nc4ccccc34)CC2)c1` gave TDP1 cell CPT -1% and TDP1 cell noCPT -8%.
CC(C)c1ccc(NC(=S)NN2C(C)CCCC2C)cc1 (stereo unspecified) was read as IL1B secr inh 99, TDP1 cell CPT -2%, TDP1 cell noCPT -16%, HT1080-NT tox 9% and HT1080 IDH1KD tx 3%.
Screening O=C(CN(c1ccccc1)S(=O)(=O)c1ccccc1)NCCSc1nc2ccccc2s1 returned IL1B secr inh 54, TDP1 cell CPT inconclusive, TDP1 cell noCPT 18µM*, HT1080-NT tox -5% and HT1080 IDH1KD tx -4%.
`CCOc1cc(-c2nnc(NC(=O)C3=COCCO3)o2)cc(OCC)c1OCC` gave IL1B secr inh 4, TDP1 cell CPT -27%, TDP1 cell noCPT -17%, HT1080-NT tox 1% and HT1080 IDH1KD tx -15%.
For CC1=C(C(=O)Nc2ccc(Br)cc2)C(c2ccco2)NC(=O)N1 (stereo unspecified) the results were IL1B secr inh 11, TDP1 cell CPT 23µM*, TDP1 cell noCPT inconclusive, HT1080-NT tox -13% and HT1080 IDH1KD tx -6%.
Screening COc1ccc(S(=O)(=O)N2CCOCC2)cc1C(=O)Nc1ccc(N2CCCCCC2)cc1 returned IL1B secr inh 0, TDP1 cell CPT 18µM*, TDP1 cell noCPT 18µM*, HT1080-NT tox -22% and HT1080 IDH1KD tx inconclusive.
`CC1=CC2=NC(=O)/C(=C\c3cc(C)n(-c4cccc(Cl)c4)c3C)C(=N)N2O1` gave IL1B secr inh 1, TDP1 cell CPT inconclusive, TDP1 cell noCPT 9.2µM*, HT1080-NT tox 6% and HT1080 IDH1KD tx 4%.
Screening Cc1ccc(NC(=O)Cn2c(=O)n(-c3ccccc3)c(=O)c3ccc(C(=O)NCc4ccc5c(c4)OCO5)cc32)c(C)c1 returned TDP1 cell CPT inconclusive and TDP1 cell noCPT -14%.
Cc1cc(=O)[nH]c(NN=C2CCCCC2C)n1 (stereo unspecified) was read as IL1B secr inh -1, TDP1 cell CPT inconclusive, TDP1 cell noCPT 18µM*, HT1080-NT tox 0% and HT1080 IDH1KD tx 0%.
COc1cc(Nc2ccc(S(=O)(=O)N3CCN(C)CC3)cc2[N+](=O)[O-])cc(OC)c1 was read as IL1B secr inh -29, TDP1 cell CPT inconclusive, TDP1 cell noCPT inconclusive, HT1080-NT tox -20% and HT1080 IDH1KD tx -9%.
`Cc1ccc(NC(=O)Cn2ncc(Cl)c(Cl)c2=O)cc1S(=O)(=O)N1CCCCC1` gave IL1B secr inh -75*, TDP1 cell CPT 7.3µM*, TDP1 cell noCPT 3.3µM*, HT1080-NT tox inconclusive and HT1080 IDH1KD tx inconclusive.
COc1ccc(-c2ccc3c(c2)S(=O)(=O)c2cccc(C(=O)N4CCN(C5CCCCC5)CC4)c2C3=O)cc1OC was read as IL1B secr inh -18, TDP1 cell CPT 18µM*, TDP1 cell noCPT inconclusive, HT1080-NT tox 0% and HT1080 IDH1KD tx -18%.
For COc1cc(OC)cc(-c2cc3nc(C)c(CCC(=O)Nc4ccc(F)c(Cl)c4)c(C)n3n2)c1 the results were TDP1 cell CPT 18µM* and TDP1 cell noCPT 16µM*.
`Cc1cccn2c(=O)c(/C=C(\C#N)c3nc4ccccc4s3)c(Oc3ccc(Br)cc3)nc12` gave TDP1 cell CPT 7.3µM* and TDP1 cell noCPT 6.5µM*.
Screening CCOC(=O)COc1c(OC)cc(Cl)cc1C1Nc2ccccc2C(=O)N1c1ccccc1 (stereo unspecified) returned IL1B secr inh 13, TDP1 cell CPT -27%, TDP1 cell noCPT -26%, HT1080-NT tox 1% and HT1080 IDH1KD tx -4%.
